In the library only some 3.1% were active in any assay of this set; here they are far more common.
PAX8 reporter – inhibitors of PAX8 transcriptional activity in RMG-I cells. AID 652154. 360,000 compounds, 1.2% hits. RMG-I TPO-luciferase reporter, SteadyGlo, 24 h. inhibition, % at 12.6 µM;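 active means mean replicate inhibition at least 60% with every replicate also reaching 60%; inconclusive means only one of the two criteria is met; inactive means mean below 60% and not all replicates reaching 60%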;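 further: luciferase light reporting Pax8 driven TPO promoter activity; plate controls were median of neutral control wells for no effect and mitoxantrone controls for full effect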
EWS-Fli inh – inhibitors of EWS/Fli oncoprotein transcriptional activity; 350,000 compounds, 0.67% hits; A673 NR0B1-luciferase reporter, viability-normalised; AID 651661; inhibition, % at 12.6 µM;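 active means mean inhibition of at least 50% after viability correction, with every replicate also passing that limit; inconclusive means mean reaches 50% but only one of two replicates passes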;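 further: firefly luciferase signal divided by Alamar Blue viability fluorescence both relative to DMSO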
TROY signal inh – TROY signaling inhibition; inhibition, % at 10 µM; Q293 LMP1-TROYcd NF-kB luciferase reporter, 4 h; 360,000 compounds, 0.98% hits; AID 1347056;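 active means compounds whose plate-normalised and pattern-corrected inhibition of the luciferase reporter signal at the single screening dose is 50% or more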
TWEAK Fn14 block – inhibitors of TWEAK-Fn14 interaction signaling; TWEAK-stimulated Fn14 reporter cells, luciferase luminescence, 8 h; inhibition, % at 10 µM; 360,000 compounds, 2% hits; AID 1159606; in the data active means inhibition above about 50%
EBV LMP1 NFkB – reduces LMP1-driven NF-kappaB luciferase signal. LMP1-induced NF-kappaB luciferase reporter cells, luminescence. inhibition, % at 12.5 µM. 350,000 compounds, 0.69% hits; in the data active means inhibition above about 41%; inconclusive means no clear call, values can overlap the other calls;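 further: 0% = neutral control wells and 100% = reference inhibitor control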
LGR2 inh – Drosophila LGR2 receptor signaling inhibition | HEK293 LGR2, CRE-luciferase, bursicon-stimulated, 4 h | inhibition, % at 9.99 µM | 380,000 compounds, 0.35% hits;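 active means drop in luminescence signal, shown as inhibition above about 50% in the replicate tests, limit read from the data, passing the limit was not always enough; inconclusive means probably only some replicates passing the limit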;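 further: agonist challenge used bursicon conditioned medium at about half maximal strength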
* marks the source's active call; other numbers are inactive results; ? = inconclusive; . = no result shown.

SMILES	PAX8 reporter	EWS-Fli inh	TROY signal inh	TWEAK Fn14 block	EBV LMP1 NFkB	LGR2 inh
O=C(C[C@@H]1C[C@H]2c3cc(NC(=O)CC4CC4)ccc3O[C@H]2[C@@H](CO)O1)NCCN1CCCCC1	-40.6	-5.2	.	.	.	-14.1
CNC[C@@H]1OCCCC[C@H](C)Oc2ccc(NC(=O)Nc3ccc(F)cc3)cc2C(=O)N([C@H](C)CO)C[C@@H]1C	-10.2	-3.5	.	.	.	26.3
CNC(=O)C[C@@H]1CC[C@H]2[C@H](COc3ccc(NC(=O)C(C)C)cc3C(=O)N2C)O1	-13.1	1.6	.	.	.	2.3
C[C@H](CO)N1C[C@H](C)[C@@H](CN(C)C(=O)Nc2cccc3ccccc23)OCCCC[C@H](C)Oc2ccc(NC(=O)c3ccncc3)cc2C1=O	81.7*	14.3	.	.	.	17.1
Cc1noc(C(=O)NCc2ccccc2)c1Cl	-3.5	-6.1	-10.3	-6.0	-2.4	-9.1
c1ccc(CNc2ncnc3c2oc2ccccc23)nc1	-64.9	.	-35.3	-45.9	-34.4	.
COc1ccccc1NC(=O)/C(=C\c1cccnc1)NC(=O)c1ccc(C)cc1	1.2	-2.2	4.2	61.0*	16.7	3.8
Cc1ccc(C(C)C)c(OCC(=O)Nc2sc3c(c2C#N)CC(C)(C)NC3(C)C)c1	.	.	47.4	50.1*	1.3	.
O=C(COC(=O)c1cc([N+](=O)[O-])ccc1N1CCOCC1)Nc1ccc(Cl)cn1	61.4*	.	4.7	3.7	-26.7	12.5
C[C@@H]1CN([C@H](C)CO)C(=O)Cc2cc(NC(=O)CCCCCC(=O)Nc3ccccc3N)ccc2O[C@H]1CN(C)S(=O)(=O)c1cn(C)cn1	.	-10.6	.	.	.	-13.3
O=C(N/N=C\c1ccccn1)C1COc2cc3ccccc3cc2O1 (stereo unspecified)	.	.	-10.6	73.4*	-3.9	.
COc1ccccc1-c1ccc([C@H]2[C@@H](CO)N(C(C)=O)C23CN(C(C)=O)C3)cc1	.	.	.	.	.	5.5
NCc1csc(Nc2ccc(C(=O)c3ccccc3)cc2)n1	34.2	51.7*	-20.0	-0.6	.	-1.6
FC(F)(F)c1nc(N2CCCC2)ncc1-c1nnnn1-c1ccccc1	27.2	.	17.7	51.1*	7.8	.
COc1ccc(-c2cnc3c(c2)C(=O)N([C@@H](C)CO)C[C@H](C)[C@@H](CN(C)C(=O)C2CCC2)O3)cc1	.	-23.4	.	.	.	1.7
CO[C@H]1CN(C)C(=O)c2ccc(NC(=O)NC(C)C)cc2OC[C@@H](C)N(Cc2cncnc2)C[C@H]1C	.	3.2	.	.	.	-7.6
COc1ccc(NC(=O)c2cc(-c3ccc(F)cc3OC(C)C)n[nH]2)cn1	5.7	1.9	-13.1	29.8	.	4.5
COc1cccc(Sc2nc(-c3ccccc3)ncc2S(C)(=O)=O)c1	6.1	-16.9	71.1*	90.7*	-67.8	-75.4
Cc1nnsc1C(=O)N/N=C/c1ccc2ccccc2c1O	?	.	26.2	53.6*	47.8*	-2.6
COc1ccc(N=C2S/C(=C\c3ccc(OCC(=O)O)cc3)C(=O)N2CCc2c[nH]c3ccccc23)cc1	-1.8	20.5	-1.3	40.7	-6.9	7.9
O=C(CSC1=N/C(=C/c2ccc(Cl)c(Cl)c2)C(=O)N1c1ccccc1F)NC1CC1	-22.4	10.2	17.7	61.1*	7.2	7.1
CSC(=S)NCc1cccnc1	64.3*	23.0	-17.1	29.0	22.7	8.5
COc1ccc([Si](C)(C)[C@@H]2[C@@H](CCO)O[C@]3(C(=O)N(Cc4ccc(NC(C)=O)cc4)c4ccccc43)[C@H]2C)cc1	106.7*	6.5	.	.	.	.
Cc1ccc(S(=O)(=O)Nc2ccc3c(c2)C(=O)N([C@H](C)CO)C[C@H](C)[C@@H](CN(C)S(=O)(=O)c2cccs2)OCCCC[C@H](C)O3)cc1	77.2*	7.8	.	.	.	9.1
Cc1ccc2nc(Cl)c(/C=N/NC(=O)[C@H]3C[C@@H]3c3ccccc3)cc2c1	-2.6	6.0	11.2	-15.2	-7.1	-21.4
SMILES	PAX8 reporter	EWS-Fli inh	TROY signal inh	TWEAK Fn14 block	EBV LMP1 NFkB	LGR2 inh
C[C@@H]1CN([C@@H](C)CO)S(=O)(=O)c2ccc(-c3cccnc3)cc2O[C@@H]1CN(C)C(=O)c1ccc2c(c1)OCO2	9.4	-9.5	.	.	.	-6.2
COC(=O)c1ccccc1NC1=C/C(=N\S(=O)(=O)c2ccc(C(=O)O)cc2)c2ccccc2C1=O	.	.	43.2	93.9*	-13.5	.
CCCCCC(=O)N[C@@H](c1ccccc1)[C@@H](O)C(=O)O[C@H]1C[C@@]2(O)[C@@H](OC(=O)c3ccccc3)C3[C@](C)(C(=O)[C@H](OC(C)=O)C(=C1C)C2(C)C)[C@@H](O)C[C@H]1OC[C@@]31OC(C)=O (stereo partly specified)	.	57.3*	-7.9	35.6	8.6	4.6
Cc1ccc(S(=O)(=O)Nc2ccc3c(c2)C(=O)N([C@H](C)CO)C[C@H](C)[C@H](CN(C)C(=O)Nc2cccc4ccccc24)O3)cc1	-1.9	-20.1	.	.	.	-2.5
Cc1ccc2[nH]cc(/C=C/c3cc[n+](C)cc3)c2c1	78.4*	59.9*	7.0	3.9	14.4	16.1
O=Nc1c(-c2c(O)[nH]c3cc(Br)ccc23)[nH]c2ccccc12	25.9	-45.9	68.7*	90.8*	-59.2	95.0*
CC(C)(C)C(=O)/C(=C/c1ccc(Cl)cc1)n1cncn1	85.8*	49.3	20.1	77.0*	-5.6	42.4
O=C(NCc1ccccc1)c1nc(S(=O)(=O)Cc2ccccc2)ncc1Cl	20.0	.	69.5*	81.5*	-14.1	3.3
Cc1nnsc1C(=O)N/N=C/c1ccccc1	5.4	10.7	-12.4	-15.8	3.8	10.7
CCc1ccc(C(=O)/C=C/c2cnn(C)c2C)s1	-104.9	.	67.4*	60.5*	1.2	.
O=C(Nc1nc(-c2cc3ccccc3o2)cs1)c1ccc(S(=O)(=O)N2CCCC2)cc1	22.6	6.2	39.1	83.0*	12.3	10.8
CCCNC(=O)C[C@@H]1C[C@H]2c3cc(NC(=O)c4ccc5c(c4)OCO5)ccc3O[C@H]2[C@H](CO)O1	1.7	-7.1	.	.	.	3.7
Cn1c(/C=C/c2cccc([N+](=O)[O-])c2)c([N+](=O)[O-])c(=O)n(C)c1=O	49.7	16.8	22.4	57.0*	15.7	?
CS(=O)(=O)Nc1cccc(NC(=O)C2Cc3c(-c4cccc(F)c4)ccnc3O2)c1 (stereo unspecified)	54.8	63.5*	25.1	-19.6	.	1.2
O=C(CSc1nnnn1-c1ccccc1)N1CCc2ccccc2C1	.	.	-9.8	5.0	4.4	.
C/C(=N\Nc1cccc2cccnc12)c1ccccc1O	-59.3	-10.8	-6.6	29.2	-83.5	-46.4
COc1cc(/C=N/N=C(N)N)ccc1OCc1ccc(Cl)cc1	-17.4	44.1	62.0*	81.5*	13.3	32.1
O=C(c1ccccc1)c1ccc(OCCCN2CCCC2)cc1	-14.8	10.9	-15.8	0.0	-2.2	-19.2
CN(C)C(=O)c1cccc(-c2ccc3c(c2)[C@H]2[C@H](CCN2C(=O)c2ccccc2F)[C@H](CO)N3)c1	-16.7	2.3	.	.	.	-0.5
CC(C)Nc1nc(Nc2ccccc2Cl)c2sccc2n1	-10.0	-1.7	29.1	64.5*	.	6.9

Source: PubChem BioAssay (several laboratories)
